Laboratory results from the supplement of paper PMC3334620.
In all, about 33,000 sequences were measured (“E-score (-0.5 to 0.5)”: median about -0.054, highest 2% from about 0.39 on). What follows is part of a selection rich in the highest values, with near analogues and random picks from the rest.

target: Ylr278c (UniProt Q05854); assay: PBM E-score (8-mer binding enrichment) (E-score (-0.5 to 0.5)); higher = stronger / more preferred TF binding; conditions: protein concentration: 200 nM; construct: GST-DNA-binding domain
Method: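 Universal 'all 10-mer' protein binding microarrays (Agilent AMADID 015681) probed with GST-tagged S. cerevisiae TFs (full-length or DBD) made by in vitro transcription/translation (PURExpress), about 100-200 nM. Bound TF was detected with fluorescent anti-GST. Each ungapped 8-mer (which stands for itself and its reverse complement) is scored by the PBM enrichment score (E-score), a modified Wilcoxon-Mann-Whitney statistic from -0.5 to +0.5, computed with the Universal PBM Analysis Suite. Scale: above 0.35 generally sequence-specific binding.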

UniProt Q05854, sequence (Q05854 whole entry, the tested form may be a part): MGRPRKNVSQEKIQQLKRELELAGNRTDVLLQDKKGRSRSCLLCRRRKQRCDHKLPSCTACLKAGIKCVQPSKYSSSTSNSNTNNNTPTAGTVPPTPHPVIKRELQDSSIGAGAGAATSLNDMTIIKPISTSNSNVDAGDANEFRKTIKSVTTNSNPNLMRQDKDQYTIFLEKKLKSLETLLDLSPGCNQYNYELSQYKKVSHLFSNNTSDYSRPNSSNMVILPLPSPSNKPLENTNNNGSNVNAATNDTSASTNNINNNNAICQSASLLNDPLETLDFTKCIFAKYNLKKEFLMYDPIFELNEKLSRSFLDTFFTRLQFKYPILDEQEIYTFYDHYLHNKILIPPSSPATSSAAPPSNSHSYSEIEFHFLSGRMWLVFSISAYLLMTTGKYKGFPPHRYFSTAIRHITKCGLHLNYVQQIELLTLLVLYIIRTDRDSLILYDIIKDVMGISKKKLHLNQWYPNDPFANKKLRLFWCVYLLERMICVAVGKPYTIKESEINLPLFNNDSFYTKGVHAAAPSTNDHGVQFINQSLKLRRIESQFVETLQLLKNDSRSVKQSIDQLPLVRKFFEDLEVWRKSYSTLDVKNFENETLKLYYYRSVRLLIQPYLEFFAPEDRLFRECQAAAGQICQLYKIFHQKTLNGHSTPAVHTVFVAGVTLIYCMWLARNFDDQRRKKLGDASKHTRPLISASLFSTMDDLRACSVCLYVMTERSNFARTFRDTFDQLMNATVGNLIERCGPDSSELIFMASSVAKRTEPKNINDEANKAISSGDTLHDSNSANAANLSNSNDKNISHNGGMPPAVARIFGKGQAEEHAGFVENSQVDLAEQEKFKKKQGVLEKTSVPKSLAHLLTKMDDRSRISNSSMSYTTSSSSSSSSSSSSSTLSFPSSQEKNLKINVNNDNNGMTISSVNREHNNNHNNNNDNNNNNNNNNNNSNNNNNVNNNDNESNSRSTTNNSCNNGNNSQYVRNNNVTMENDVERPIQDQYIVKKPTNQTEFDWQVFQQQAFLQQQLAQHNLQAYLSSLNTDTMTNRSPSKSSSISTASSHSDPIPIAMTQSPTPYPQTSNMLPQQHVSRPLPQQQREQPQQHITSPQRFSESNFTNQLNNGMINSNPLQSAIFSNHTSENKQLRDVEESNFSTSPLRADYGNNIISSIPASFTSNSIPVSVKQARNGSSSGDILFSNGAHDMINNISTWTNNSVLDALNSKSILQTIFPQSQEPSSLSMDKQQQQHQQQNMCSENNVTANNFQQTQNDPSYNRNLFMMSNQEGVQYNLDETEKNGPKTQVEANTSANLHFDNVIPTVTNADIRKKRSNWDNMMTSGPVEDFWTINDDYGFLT

Sequence	PBM E-score
AATTCCAA	-0.00843
AAAGCACA	-0.103
CAGGCTAA	-0.247
GCAGTCGA	-0.0263
AAATTCAA	0.0115
CTCCGAAC	0.457
GAACCGGA	0.426
ACTTTTCC	0.278
AATTTCTC	0.121
CAAACTCA	-0.0703
ATACGGAA	0.345
GGACCGCA	0.238
ACCCGGGA	0.307
ATATTCCC	0.277
GGGATATA	0.151
ATTCCGCA	0.356
GATCGGGC	0.184
GTATCGAA	-0.103
CGGCGTTC	0.378
CCTCCGGA	0.467
GCAGGAGC	-0.194
AAATCCGC	0.401
CCCCCGAA	0.184
GATACCTA	-0.0272
ACATCGGA	0.377

Sequence	PBM E-score
CGGGCCCG	0.398
CCTATCCG	0.114
GGATCGAA	0.0293
CCGGTCCA	0.21
GTACTGGA	-0.156
CAACTCCA	0.0206
AATTCAGG	0.127
CGGAGTTA	0.493
CCCCGGTA	0.329
ACTCCTGC	0.165
CTTCGGAA	0.419
CGGGATTC	0.392
ACTACGCT	-0.0389
GGAACCAC	0.0576
CCGGGGAA	0.399
CATCCTTC	-0.0925
ACGGAAAC	0.278
ATCTGTGG	-0.141
CCGCGGAG	0.449
AACCTCCT	-0.122
CGGCGGAA	0.438
CGGAGTAC	0.462
GCCGCCGA	0.338
GGGAGCTA	-0.0279
ACTACAAA	-0.0603

Sequence	PBM E-score
CCTATCAC	-0.119
CCGGAGCA	0.473
AGCGGAGG	0.302
CACCGGAA	0.427
ATCCCCGA	0.379
GTACGGAA	0.31
CGCCGCAG	0.264
AACACCTC	-0.251
CATTTTCG	0.173
CAGCGGAA	0.359
CAACGGCG	0.207
ACCGGAAA	0.369
CTGCGGAC	0.221
ACCTCTCA	0.0413
TCCCGGGA	0.398
AGCGGAAC	0.333
GCCGGAGA	0.459
CCCAGTCA	-0.242
ATTTCCTG	0.0615
CCGGTATC	0.32
ACTTCAGG	-0.0351
AGCTGGTG	-0.109
CCAGTAGC	0.181
CGCCGAAG	0.365
CTTAGTCA	-0.184

Sequence	PBM E-score
CTATAGAC	-0.167
TCGGCGAA	0.372
AGCCAGCC	-0.18
CTAAAGAC	-0.12
AGCCTGGC	-0.226
CCCAGAGA	-0.233
AGAGCGGA	0.254
AAGTCCGC	0.46
ACCGAAGA	0.183
CCCGCCGA	0.334
CGGCGGAC	0.411
GTCTGTTA	-0.13
CGAGAATA	0.0398
GAGTTCAC	0.0107
CCTTCGGC	0.112
CCGGACAC	0.371
GGCGCATA	0.0769
CCAGCATC	-0.0271
GCCGGGAC	0.255
CTGAGCGC	-0.145
AATGGGTG	-0.0286
AGCCGGAA	0.43
AATCCGGG	0.417
CACGCGAC	-0.0553
AGACACTG	-0.321

Sequence	PBM E-score
GACCCCGC	0.247
ACTCCGAG	0.478
ACCGGCGC	0.351
ATGCAGAA	-0.16
AATGCTGC	-0.0877
ACGCTCTA	-0.183
GGGGGCCA	-0.0264
AAATCTTA	-0.149
ATTCCGGG	0.443
ACCTCATA	-0.101
CGACGCGC	0.21
AATCCGAT	0.421
CGCCGAGA	0.304
CAGGCGGA	0.327
CATGTCCG	0.384
GCGGAGCA	0.376
CACGGAAG	0.228
CCGGACGG	0.396
CGGAACAG	0.388
GCCCGGGA	0.341
CCGCGCGC	0.28
CGGAAGTA	0.342
CCCATCTC	0.0175
ATTCCGGC	0.463
GGGAGCAC	0.0245

Sequence	PBM E-score
GTTTAGGA	-0.122
TCCTCCGA	0.43
CCGATCGA	0.226
CCTCCAGC	-0.37
AGTTAGAC	-0.0203
GTATGGGA	-0.174
CATCCGTA	0.183
ATCCGGCA	0.369
GGGCGTTA	-0.101
TCATCGAA	-0.174
GACGGCAC	0.0236
CACCCGGA	0.365
AAATCGGA	0.43
GTTCGCAA	-0.0313
ATGCCGAG	0.213
GACTCCAC	-0.0152
CAGAGAAG	-0.15
GCCCCGGA	0.439
CGCGGAGA	0.428
ACGGAATC	0.32
ACGGCCGA	0.246
CGCCATAG	-0.135
CCACCGAC	0.0976
TTCGAAAA	0.0013
TACCCGCA	0.157

Sequence	PBM E-score
ACCCGGGC	0.273
AAAGTCCG	0.482
CCGGATAG	0.347
TCAGCACA	-0.175
ATTCTCCA	-0.052
TGTTGAAA	-0.0138
CTGCTTTA	0.0716
ATCCGACG	0.367
ACCGGGAT	0.388
GATTCCCA	0.0255
CTCTTCTC	-0.106
AGTGGGAT	-0.00431
TGTGGAAA	-0.0101
ACTGCCCT	-0.112
CACTCCGA	0.454
ATGCTACG	-0.0841
CAATCCGG	0.393
GTGCGGAA	0.265
TGTCCAAA	-0.0727
GCGCAGTA	0.0804
ATGCTGCA	-0.178
CCACGGAC	0.272
